# Assay results published in ChEMBL document CHEMBL3988442, “University of Dundee, Small-Polar-MMV Screening Library” (2021).
# The campaign covered roughly 53,000 compounds. About 900 (1.7%) showed an effect of 50% or more. This excerpt belongs to a sample that is enriched for strong results.
# Tested on: Mycobacterium tuberculosis
# Assay: Cornell - Phenotypic assay to identify agents that inhibit growth of Mycobacterium tuberculosis
# Format: functional
# Parameters: scale not given: direction of the effect not stated beside the values
# Details: 10 mM as filed; unlikely as a test dose
row,Structure (SMILES),Percent Effect [%]
1,Cc1nn(C2CCS(=O)(=O)C2)c(O)c1CCc1ccccc1 (stereo unspecified),6.158
2,Cn1ccc2c(NC(=O)Cn3ncc4c(c3=O)CCCCC4)cccc21,7.683
3,CC(=O)N1CC(c2n[nH]c3ncccc23)C1,-13.82
4,Cc1cccc(S(=O)(=O)N2C[C@@H]3C[C@@H](c4nnc(C)[nH]4)O[C@@H]3C2)c1,-10.6
5,CCc1nc(C(=O)N2CCN(C)CC2)nn1-c1ccccc1Cl,-21.83
6,O=C(c1cc[nH]n1)N1CCOCC2(C1)CN(c1ccccc1)C(=O)CO2 (stereo unspecified),56
7,CC1(C)OC(=O)N(CC(=O)N2CCC(c3ccccc3F)C2)C1=O (stereo unspecified),22.76
8,CC(=O)N1CCC[C@@H](NCc2c[nH]c3ccccc23)[C@@H]1c1ccc(C)s1.Cl,66.32
9,Cc1nn(C)cc1-c1cc(C(=O)NCC(C)(C)c2cccc(F)c2)n[nH]1,26.97
10,COCC(=O)N1CCOC(c2cccc(-c3cncnc3)n2)C1 (stereo unspecified),-11.99
11,O=C(c1cc(COc2ccc3c(c2)OCO3)[nH]n1)N1CCCC1,105.4
12,COC(=O)CCCN(C)C(c1cccnc1)c1ccc(F)cc1F (stereo unspecified),105.8
13,Cc1nnc(NCc2ccc(Cl)cc2)o1,21.04
14,COc1ccnc(N2Cc3cnc(C(C)(C)C)nc3C2)n1,15.27
15,COc1ccc(C2Nc3cc(Cl)ccc3C3=NCCN32)cc1O (stereo unspecified),10.02
16,Cc1ncccc1-c1cc2cccnc2n1CCCNC(=O)C1CC1.Cl,15.61
17,CN(Cc1nc2ccccc2o1)CC1CCCN1c1cccnn1 (stereo unspecified),-25.78
18,O=C(Nc1cccs1)N1CC(c2nc(C3CC3)no2)C1,107.8
19,Cc1nccn1Cc1nnc(C2CCCN(c3ncccn3)C2)n1C (stereo unspecified),-33.54
20,COC(=O)N1CCC(CNC(=O)C2CCN(S(C)(=O)=O)CC2)CC1,-2.459
21,CCC(C)(C)NC(=O)c1nnn(-c2cccc3c2CCN(C)C3)c1C,-0.0817
22,O=C1CCCN1c1cccc(N2CCC(NCCc3cscn3)CC2)c1,24.64

row,Structure (SMILES),Percent Effect [%]
1,OCc1csc(N2C[C@@H](CN3CCCCCC3)[C@@H](CO)C2)n1,-1.997
2,CCn1c(C2CCCN2Cc2noc(C(C)(C)C)n2)nc2ccccc21 (stereo unspecified),13.86
3,Cc1ccc(CN2CCN(c3ccc(F)cn3)CC2=O)cc1C,39.83
4,CCS(=O)(=O)N1CC(c2nc(-c3cccs3)no2)C1,8.063
5,c1cc2c(cc1CN1CCN(Cc3noc(C4CC4)n3)CC1)OCO2,10.54
6,CCOc1cc(CN(C)CCCC#N)ccc1OC(F)F,7.532
7,CN1CCOC(CNC(=O)C2(c3cccc(C(F)(F)F)c3)CCCC2)C1 (stereo unspecified),17.35
8,CC(C(N)=O)n1nc(-c2cccs2)cc(N)c1=O (stereo unspecified),-30.4
9,Cn1cc(CC2CCN(C(=O)NCCc3cccc(O)c3)C2)cn1 (stereo unspecified),9.063
10,Cc1ncc(-c2ccccn2)c(CCNC(=O)C2CCCC2)n1,-18.28
11,c1cc(C2CCN(c3cnccn3)CC2)ncn1,5.379
12,CCn1nc(C)c2c1cnn2CC(=O)N1CCN(C)CC1,13.07
13,Cc1nn(C)cc1-c1cc(C(=O)NCC(C)(C)c2ccc(F)cc2)n[nH]1,61.27
14,Cc1ccccc1N1CCN(c2nc(N(C)C)nc3c2CCNC3)CC1,-18.26
15,Cc1nc([C@@H]2C[C@@H]3CCN(C(=O)Cc4cccs4)C[C@H]3O2)no1,53.11
16,COc1ccc2nnc(C(=O)NCC3CCCC3)nc2c1,39.03
17,COC(=O)CCc1c(C)nn(-c2nc(C)cc(=O)[nH]2)c1C,23.13
18,Cc1nn(C)cc1-c1cc(C(F)(F)F)nc(NC2CCCCC2)n1,22.2
19,O=S(=O)(NCCNc1cc(-n2cccn2)ncn1)c1cccs1,-21.67
20,Cc1nn(C)c2nc(N(C)CCN(C)C3CCCC3)sc12,37.55
21,Cc1cccc(CN2C[C@@H]3COC[C@]3(CNC(=O)C3CCC3)C2)c1.O=C(O)C(F)(F)F,0.1331
22,O=C1CC(c2ccccc2Br)c2sc(N3CCOCC3)nc2N1 (stereo unspecified),44.02

row,Structure (SMILES),Percent Effect [%]
1,N#Cc1cccc(NC2CC(=O)N(Cc3ccccc3Cl)C2)n1 (stereo unspecified),-13.97
2,Cc1ccc(C(=O)N2CCSCC2)cc1NC(C)C,8.4
3,CCn1cc(C(=O)NCc2csc(C3CC3)n2)c(C)n1,26.12
4,CC(=O)Nc1cccc(OCCNC(=O)N(C)Cc2ccco2)c1,2.051
5,CS(=O)(=O)N[C@@H]1CN(C(=O)c2cnccn2)[C@@H]2CCCO[C@@H]21,-34.02
6,Cc1ccc(S(=O)(=O)NCCNc2cc(-n3cccc3)ncn2)c(C)c1,53.05
7,COCCn1ccc2c(NC(=O)C(C)C)cccc21,18.08
8,CCOc1cccc(COC(=O)c2cc(C)on2)n1,56.01
9,c1ccc(C(NCc2nnc(-c3ccco3)o2)C2CCC2)cc1 (stereo unspecified),14.05
10,CC(=O)N1CCC(c2n[nH]cc2-c2ccnc(N)c2)C1 (stereo unspecified),-32.92
11,CCOc1cccc2c1OCC(C(=O)NS(=O)(=O)c1ccc(Cl)s1)=C2,9.699
12,CCn1cc(CN2CCCN(C(=O)CCc3ccccc3)CC2)cn1,-0.8409
13,CCNc1ncc(C(=O)N[C@H](C(N)=O)c2ccccc2)cn1,-10.46
14,CCCn1cc(NC(=O)Nc2ccc(F)c(C(=O)NC)c2)cn1,69.43
15,COc1cccc(OC2CN(C(=O)c3c(C)noc3C)C2)c1,10.7
16,COc1ccccc1Nc1nc2c(C)nn(C)c2c(=O)n1C,-35.16
17,C[C@@H]1CN(C(=O)C2CCS(=O)(=O)CC2)CC[C@@]1(O)C1CCOCC1,26.03
18,Cc1nc(CN2CCC(N(C)Cc3nnc(C4CC4)n3C)C2)cs1 (stereo unspecified),55.81
19,CC(C)CN1Cc2nc(N)ncc2C1=O,0.3963
20,CO[C@@H]1CN(C)S(=O)(=O)[C@@]12CCN(Cc1ccccc1)C2,9.469
21,COc1ccc2c(c1)OCC(CNc1cc(N)nc(SC)n1)C2 (stereo unspecified),106.6
22,COCCN1C[C@@H](c2ccccc2)[C@@]2(CCN(CC(=O)N(C)C)C2=O)C1.O=C(O)C(F)(F)F,13.65

row,Structure (SMILES),Percent Effect [%]
1,Cc1ccc(N2N=C(C(=O)O)S(=O)(=O)c3cccnc32)cc1,51.3
2,CC(C)NC(=O)[C@H]1CN(Cc2ccccc2)C[C@@H]1C(=O)c1ccccc1,38.41
3,Cc1noc(C)c1-c1nc(N(C)C)ncc1-c1cnccn1,-5.73
4,CN(C)S(=O)(=O)N1CC(c2ccnc(Nc3ccccn3)n2)C1,25.46
5,COc1nccnc1-c1cc(NC2CCNCC2)nc2[nH]ccc12,48.16
6,CC(=O)N1CC[C@@H]2O[C@@H](COCC(=O)N3CCCC3)CC[C@@H]21,-45.3
7,CCCn1nnc(NCc2cc(Br)cc(Br)c2OC)n1,40.71
8,Cc1cc(=O)n(CC(=O)Nc2ccc(Cl)cc2)nc1C,13.93
9,OCC1CN(Cc2nc(C(F)(F)F)cs2)c2ccccc2O1 (stereo unspecified),105.7
10,Cc1nccn1-c1nccnc1C1CCCN(C2CCCC2)C1 (stereo unspecified),-26.29
11,CCc1ccc(S(=O)(=O)Nc2c(C)cccc2C(=O)O)s1,52.73
12,Cl.NC(CC1CCCCC1)c1ccccc1 (stereo unspecified),52.12
13,N#Cc1cc(NS(=O)(=O)c2cc(C(=O)O)cc(Cl)c2Cl)ccc1F,13.91
14,CCO[C@H]1CO[C@@]2(CCN(Cc3ccc4c(c3)OCO4)C2)C1.O=C(O)C(F)(F)F,22.33
15,Cc1cn2nc(Sc3nnnn3C)sc2n1,-10.32
16,CCc1ccc(NC(=O)N2C[C@H]3C[C@H](C(=O)N4CCCC4)[C@@H](C2)O3)cc1,-25.04
17,NC1(c2nc(-c3ccccc3)cc(=O)[nH]2)CCCC1,17.2
18,Cc1cc(C)cc(OCCN2CCn3c(C)nnc3C2)c1,12.04
19,O=c1[nH]c(CN2CCN(CC(F)(F)F)CC2)nc2ccccc12,9.356
20,CNC(=O)C1CCCN1C(=O)NCCCc1cccc(F)c1 (stereo unspecified),3.774
21,CNC(=O)C(C)CN(C)C(=O)Nc1cc(F)cc(Br)c1 (stereo unspecified),72.87
22,COc1ccc(N2CCC(NC(=O)c3sccc3C)CC2)cc1,-7.923

row,Structure (SMILES),Percent Effect [%]
1,COCCS(=O)(=O)c1ncc(CN(C)CC(C)C)n1Cc1ccccc1,-3.776
2,CCOCC(O)CN1CCN(C(=O)c2ccsc2)CC1 (stereo unspecified),106.2
3,Cc1noc2ncc(S(=O)(=O)N3CCCC(C)(C)CC3)cc12,49.9
4,O=C(CSC1CCc2ccccc2NC1=O)NCCc1ccc(O)cc1 (stereo unspecified),-13.35
5,CNC(=O)CN1CCC(CN(C)CCSc2ccccc2)CC1,4.331
6,Cc1ncccc1CNCC1CCN(CC(C)O)CC1 (stereo unspecified),-13.7
7,CS(=O)(=O)c1ccc(NCC2CCCO2)c(S(C)(=O)=O)c1 (stereo unspecified),-21.42
8,O=C(CCS(=O)(=O)C1CCCC1)N1CCCC1c1ccsc1 (stereo unspecified),-6.93
9,Cc1cc(C2CCCCN2C(=O)c2ccsc2)nc2nccn12 (stereo unspecified),-13.93
10,Cn1ccnc1-c1nc(N2CCCCC2)ncc1-c1ccccc1F,56.75
11,CCC(C)N(Cc1cnc(OC)nc1)Cc1ccsc1 (stereo unspecified),-2.85
12,CN1CC(=O)N(c2ccsc2)CC12CCN(S(=O)(=O)C1CC1)C2.O=C(O)C(F)(F)F (stereo unspecified),6.764
13,N#Cc1ccc(N2CCC(OCCc3ccccc3)CC2)nc1,51.1
14,CN1CCN([C@@H]2CN(C(=O)c3cc4cccc(F)c4[nH]3)C[C@H]2O)CC1,38.63
15,c1cnnc(N2CCCC2CNCc2nc3ccccc3o2)c1 (stereo unspecified),108.2
16,O=C(NCc1ccccc1)NCc1nc(-c2ccncc2)n[nH]1,13.27
17,O=C(c1cnc2ccc(F)cc2c1NCc1ccccn1)N1CCCC1,5.685
18,COC(=O)C1=NOC(Cc2cc(OC)c3c(c2)OCO3)C1 (stereo unspecified),104.6
